Test results published in PubChem BioAssay (NCATS).
Records with an inconclusive call do not appear. Active and inactive are the calls of the source. Unless noted, calls follow the shape of the full dose curve.

Columns and labels:
[1] = qHTS for Inhibitors of the Functional Ribonucleoprotein Complex (vRNP) of Lassa (LASV) Arenavirus: LASV Primary Screen - GLuc reporter signal (AID 1347082; calls by dose curve; tested in HEK293 reporter line; also: % is scaled to controls: 0 for no effect and ±100 for the full control effect; nearly all actives have a fitted effect of over 60% in size)
[2] = qHTS for Inhibitors of the Functional Ribonucleoprotein Complex (vRNP) of Lassa (LASV) Arenavirus: Viability assay - alamar blue signal for LASV Primary Screen (AID 1347083; calls by dose curve; tested in HEK293 reporter line; also: nearly all actives have a fitted effect of over 80% in size; also: potency is read from the fitted curve at half-maximal effect)
[3] = qHTS for Inhibitors of the Functional Ribonucleoprotein Complex (vRNP) of Lymphocytic Choriomeningitis Arenaviruses (LCMV): Viability assay - alamar blue signal for LCMV Primary Screen (AID 1347085; calls by dose curve; tested in HEK293 reporter line; also: nearly all actives have a fitted effect of over 80% in size; also: potency is read from the fitted curve at half-maximal effect)
[4] = target: Nucleoprotein (Lymphocytic choriomeningitis virus (strain Armstrong)) (UniProt P09992); assay: qHTS for Inhibitors of the Functional Ribonucleoprotein Complex (vRNP) of Lymphocytic Choriomeningitis Arenaviruses (LCMV): LCMV Primary Screen - GLuc reporter signal (AID 1347086); also: % is scaled to controls: 0 for no effect and ±100 for the full control effect; nearly all actives have a fitted effect of over 70% in size
[5] = Cytotoxicity counterscreen for inhibitors of SARS-CoV-2 cell entry (AID 1645845); also: nearly all actives have a fitted effect of over 50% in size; as to activity change, negative = cytotoxicity: % is scaled to controls: 0 for no effect and ±100 for the full control effect
Method in brief: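 48 h compound treatment (after 1 h preincubation), HEK293-ACE2 cells, 37 C/5% CO2; ATP luminescence endpoint; normalized to cell wells and media blanks.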

[6] = Primary qHTS to identify inhibitors of SARS-CoV-2 cell entry (AID 1645846); details: activity change, negative = inhibition: at 57.1 µM (top of the series) unless noted; also: nearly all actives have a fitted effect of over 45% in size
Method in brief: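 Entry measured by luciferase signal 48 h after adding SARS-CoV-2-S pseudotyped MLV particles to HEK293-ACE2 cells preincubated 1 h with compounds. Normalisation: bald particles and spike particles.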

[7] = qHTS profiling of the MIPE4 collection as inhibitors of Plasmodium falciparum (3D7) proliferation (AID 743344; call rule not given here;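 also: scaled between DMSO vehicle wells and 0.29 µM artemisinin as full inhibition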); details: P. falciparum 3D7 in erythrocytes, SYBR Green DNA fluorescence, 72 h; at 28.5 µM (top of the series) unless noted
Method in brief: (§1)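 Erythrocytes infected with P. falciparum (0.3% parasitemia, 2.5% hematocrit) incubated with compounds 72 h at 37 C, 5% CO2. Lysis with saponin/Triton buffer containing SYBR Green I, overnight at room temperature in the dark; DNA fluorescence (485/535 nm) normalised to 0.29 uM artemisinin and DMSO.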

[8] = qHTS profiling of the MIPE4 collection as inhibitors of Plasmodium falciparum (DD2) proliferation (Rep 2) (AID 743346; call rule not given here); details: P. falciparum Dd2 in erythrocytes, SYBR Green DNA, 72 h; at 28.5 µM (top of the series) unless noted
Method in brief: as §1

[9] = qHTS profiling of the MIPE4 collection as inhibitors of Plasmodium falciparum (HB3) proliferation (AID 743347; call rule not given here;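 also: plate controls were DMSO vehicle wells for no effect and artemisinin wells for full effect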); details: P. falciparum HB3 in erythrocytes, SYBR Green DNA, 72 h; at 28.5 µM (top of the series) unless noted
Method in brief: as §1

[10] = target: Nuclear receptor subfamily 1 group I member 3 (Homo sapiens) (UniProt Q14994); assay: Primary qHTS for antagonist of constitutive androstane receptor (CAR) against the NCATS DSHEA and TCM libraries (AID 1794836; active = well fitted curve in the direction sought with a large enough effect; an effect the other way counts as inactive or inconclusive;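 also: HepG2 cells stably expressing hCAR with CYP2B6 luciferase reporter stimulated by CITCO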)
Method in brief: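 Antagonist mode: CAR reporter luminescence (ONE-Glo) in HepG2-CYP2B6-hCAR cells stimulated with 48 uM CITCO (final) over 24 h at 37 C, compounds titrated; viability read first by CellTiter-Fluor fluorescence.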

[11] = target: Alpha-galactosidase (Coffea arabica) (UniProt Q42656); assay: Counterscreen for Glucocerebrosidase Inhibitors: qHTS Assay for Coffee Bean alpha-Galactosidase at pH 4.5 (AID 957; active = well fitted curve in the direction sought with a large enough effect; an effect the other way counts as inactive or inconclusive;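 also: plate controls were enzyme alone for no effect and no enzyme for full effect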)
Method in brief: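 AC50 values derive from Hill-equation modeling of concentration-response data, normalized to no-enzyme and full-activity controls. The pH 4.5 citrate assay used 2 nM coffee bean enzyme and 80 uM fluorogenic substrate for 20 min.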

[12] = target: Alpha-galactosidase (Coffea arabica) (UniProt Q42656); assay: Counterscreen for Glucocerebrosidase Inhibitors: qHTS Assay for Coffee Bean alpha-Galactosidase at pH 5.9 (AID 998; active = well fitted curve in the direction sought with a large enough effect; an effect the other way counts as inactive or inconclusive;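 also: plate controls were uninhibited enzyme for no effect and no-enzyme basal signal for full effect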)
Method in brief: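 Compounds were titrated from 0.7 nM to 77 uM against green coffee bean alpha-galactosidase (2 nM) using 80 uM fluorogenic 4-methylumbelliferyl substrate. After 20 min at room temperature, reactions were stopped at pH 10 and read by fluorescence.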

[13] = Inducers of the Endoplasmic Reticulum Stress Response (ERSR) in human glioma: Validation (AID 504836; active = well fitted curve in the direction sought with a large enough effect; an effect the other way counts as inactive or inconclusive; also: 0% is about no effect)
Method in brief: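 ERSR induction read as luciferase luminescence (Bright-Glo, 10 min at room temperature) in stably transfected human U87-MG glioma cells exposed to compounds for 16 h, using GRP78 as sensor.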

[14] = target: Cytochrome P450 3A4 (Homo sapiens) (UniProt P08684); assay: qHTS Assay for Activators of Cytochrome P450 3A4 (AID 885; active = well fitted curve in the direction sought with a large enough effect; an effect the other way counts as inactive or inconclusive; also: nearly all actives have a fitted effect of over 65% in size)
Method in brief: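 Signal was normalized against complete inhibition by 57 uM ketoconazole. The reaction used 20nM CYP3A4 with 25uM Luciferin-PPXE, 10-min compound preincubation and a 60-min NADPH-supported step at RT.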

[15] = target: Cytochrome P450 2C19 (Homo sapiens) (UniProt P33261); assay: qHTS Assay for Inhibitors and Substrates of Cytochrome P450 2C19 (AID 899; active = well fitted curve in the direction sought with a large enough effect; an effect the other way counts as inactive or inconclusive; also: potency is read from the fitted curve at half-maximal effect; nearly all actives have a fitted effect of over 60% in size)
Method in brief: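 Luminescence readout of luciferin formed from 10uM Luciferin-H EGE (KM level) by 5 nM CYP2C19 in 50mM KPO4. 60 min NADPH-driven reaction at 37C after 10 min compound preincubation; data scaled to 57uM ketoconazole inhibition.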

[16] = Validation screen for inhibitors of Lassa infection (AID 463096); also: % is scaled to controls: 0 for no effect and ±100 for the full control effect
[17] = qHTS profiling for inhibitors of Plasmodium falciparum (3D7) proliferation (AID 743322; call rule not given here;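 also: infected erythrocytes exposed to compound for 72 h before lysis; 100% = DMSO vehicle wells and 0% = 0.29 µM artemisinin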); details: P. falciparum 3D7 proliferation; at 28.7 µM (top of the series)
Method in brief: as §1

[18] = qHTS profiling for inhibitors of Plasmodium falciparum (DD2) proliferation (AID 743323; call rule not given here); details: lower = more inhibition; at 28.7 µM (top of the series)
Method in brief: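 Parasite DNA quantified by SYBR Green fluorescence (ex 485, em 535 nm) after saponin/Triton lysis and overnight dark incubation. Cultures: 0.3% parasitemia, 2.5% hematocrit, 72 h, 37 C; data scaled between DMSO and 0.29 uM artemisinin.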

[19] = qHTS profiling for inhibitors of Plasmodium falciparum (HB3) proliferation (AID 743324; active = well fitted curve in the direction sought with a large enough effect; an effect the other way counts as inactive or inconclusive;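 also: 100% = DMSO vehicle wells and 0% = artemisinin-treated control wells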); details: Plasmodium falciparum HB3 blood-stage proliferation; at 28.7 µM (top of the series)
Method in brief: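 P. falciparum HB3 grown in erythrocytes (0.3% parasitemia, 2.5% hematocrit final) with compound for 72 h at 37 C, 5% CO2. Parasite DNA detected by SYBR Green after saponin/triton lysis overnight; normalized to 0.29 uM artemisinin and DMSO.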

[20] = qHTS profiling of the MIPE4 collection as inhibitors of Plasmodium falciparum (DD2) proliferation (AID 743345; call rule not given here); details: P. falciparum Dd2 in erythrocytes, SYBR Green DNA, 72 h; at 28.5 µM (top of the series) unless noted
Method in brief: as §1

[21] = VSVG counterscreen qHTS to identify inhibitors of SARS-CoV-2 cell entry (AID 1645847); also: potency is read from the fitted curve at half-maximal effect; nearly all actives have a fitted effect of over 65% in size
Method in brief: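 Luminescence read after 48 h infection at 37 C with VSV-G-pseudotyped MLV particles, following 1 h compound exposure of Expi293F cells stably expressing human ACE2; scaled between bald particle and VSV-G particle wells.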

Sequence of Nucleoprotein (Lymphocytic choriomeningitis virus (strain Armstrong)) (P09992 whole entry, looked up): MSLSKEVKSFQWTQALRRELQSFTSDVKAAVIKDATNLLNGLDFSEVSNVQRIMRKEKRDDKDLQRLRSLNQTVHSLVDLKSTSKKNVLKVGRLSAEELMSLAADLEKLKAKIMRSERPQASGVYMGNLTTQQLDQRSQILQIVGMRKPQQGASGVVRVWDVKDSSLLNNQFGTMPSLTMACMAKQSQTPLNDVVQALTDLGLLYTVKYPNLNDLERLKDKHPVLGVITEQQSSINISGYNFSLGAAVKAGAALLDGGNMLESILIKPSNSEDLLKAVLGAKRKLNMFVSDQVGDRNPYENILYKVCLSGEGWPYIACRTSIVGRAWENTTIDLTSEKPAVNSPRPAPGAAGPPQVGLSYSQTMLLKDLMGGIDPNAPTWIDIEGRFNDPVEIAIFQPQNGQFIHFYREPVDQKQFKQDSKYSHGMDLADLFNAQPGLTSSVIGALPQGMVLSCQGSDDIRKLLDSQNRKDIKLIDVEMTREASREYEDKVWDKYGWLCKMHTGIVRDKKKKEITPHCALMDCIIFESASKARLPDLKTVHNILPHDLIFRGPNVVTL
Sequence of Alpha-galactosidase (Coffea arabica) (Q42656 whole entry, looked up): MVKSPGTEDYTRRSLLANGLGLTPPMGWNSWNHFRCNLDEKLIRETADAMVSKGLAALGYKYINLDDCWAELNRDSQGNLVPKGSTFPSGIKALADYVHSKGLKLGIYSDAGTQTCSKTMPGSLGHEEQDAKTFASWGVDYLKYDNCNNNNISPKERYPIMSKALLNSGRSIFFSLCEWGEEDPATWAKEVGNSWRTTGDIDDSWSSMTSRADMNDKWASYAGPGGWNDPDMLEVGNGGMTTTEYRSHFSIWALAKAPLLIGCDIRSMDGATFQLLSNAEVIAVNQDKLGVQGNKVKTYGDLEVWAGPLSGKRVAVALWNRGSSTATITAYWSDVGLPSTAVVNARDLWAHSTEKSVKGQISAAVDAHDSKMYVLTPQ
Sequence of Nuclear receptor subfamily 1 group I member 3 (Homo sapiens) (Q14994 whole entry, looked up): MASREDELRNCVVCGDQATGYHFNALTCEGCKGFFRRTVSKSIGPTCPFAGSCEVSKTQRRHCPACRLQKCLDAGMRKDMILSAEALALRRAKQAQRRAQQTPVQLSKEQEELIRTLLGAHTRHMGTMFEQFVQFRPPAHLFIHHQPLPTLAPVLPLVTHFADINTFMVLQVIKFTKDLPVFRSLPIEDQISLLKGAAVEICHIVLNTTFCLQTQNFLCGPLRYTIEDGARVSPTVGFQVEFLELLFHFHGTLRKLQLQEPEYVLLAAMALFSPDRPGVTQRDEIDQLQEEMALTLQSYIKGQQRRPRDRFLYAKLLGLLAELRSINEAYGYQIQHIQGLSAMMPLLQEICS
Sequence of Cytochrome P450 3A4 (Homo sapiens) (P08684 whole entry, looked up): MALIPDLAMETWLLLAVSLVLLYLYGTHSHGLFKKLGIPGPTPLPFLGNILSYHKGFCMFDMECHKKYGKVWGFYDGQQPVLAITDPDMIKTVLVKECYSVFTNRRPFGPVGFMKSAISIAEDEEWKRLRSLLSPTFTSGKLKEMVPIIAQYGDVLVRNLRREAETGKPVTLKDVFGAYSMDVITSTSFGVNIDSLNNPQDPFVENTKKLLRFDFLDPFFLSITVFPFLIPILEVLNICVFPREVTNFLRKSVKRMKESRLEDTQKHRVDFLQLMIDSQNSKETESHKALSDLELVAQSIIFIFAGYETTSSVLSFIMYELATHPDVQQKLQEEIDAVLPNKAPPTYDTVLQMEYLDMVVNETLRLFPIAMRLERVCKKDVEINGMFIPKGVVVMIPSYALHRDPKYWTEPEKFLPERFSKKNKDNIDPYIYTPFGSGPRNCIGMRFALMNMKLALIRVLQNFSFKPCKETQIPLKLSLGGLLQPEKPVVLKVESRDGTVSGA
Sequence of Cytochrome P450 2C19 (Homo sapiens) (P33261 whole entry, looked up): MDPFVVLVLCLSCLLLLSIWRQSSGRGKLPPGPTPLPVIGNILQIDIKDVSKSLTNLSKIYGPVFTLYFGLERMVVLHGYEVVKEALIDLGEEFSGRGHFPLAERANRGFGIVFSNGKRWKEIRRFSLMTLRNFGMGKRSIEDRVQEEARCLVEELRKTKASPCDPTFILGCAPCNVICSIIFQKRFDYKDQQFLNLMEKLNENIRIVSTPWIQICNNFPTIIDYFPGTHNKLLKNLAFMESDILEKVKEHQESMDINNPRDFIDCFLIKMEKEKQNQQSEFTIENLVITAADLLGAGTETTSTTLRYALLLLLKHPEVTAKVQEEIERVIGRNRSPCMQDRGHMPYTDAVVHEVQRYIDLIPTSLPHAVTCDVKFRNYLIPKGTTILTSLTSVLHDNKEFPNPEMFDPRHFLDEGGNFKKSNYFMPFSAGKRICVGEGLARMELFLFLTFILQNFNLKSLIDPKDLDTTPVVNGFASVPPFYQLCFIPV

NCc1c[nH]c(=S)n1[C@H]1CCc2c(F)cc(F)cc2C1
inactive: Potency [1] | Potency [2] | Potency [3] | Potency [4] | Potency [5]
-19.7%: activity change, negative = inhibition [6]

C=C(C)[C@@H]1CC[C@]2(C)CC[C@]3(C)[C@H](CC[C@@H]4[C@@]5(C)CC[C@H](O)C(C)(C)[C@H]5CC[C@]43C)[C@@H]12
inactive: Potency [1] | Potency [2] | Potency [3] | Potency [4] | Potency [5] | Potency [6]

CCOC(=O)C1=C(O)C(=O)N(Cc2ccccc2)C1
inactive: Potency [1] | Potency [2] | Potency [3] | Potency [4] | Potency [5] | Potency [6]

Cc1cncc2cccc(S(=O)(=O)N3CCCN(C(=O)CN)C[C@@H]3C)c12
inactive: Potency [1] | Potency [2] | Potency [3] | Potency [4] | Potency [5]
-30.7%: activity change, negative = inhibition [6]

CCCCCCCCCCCC(CC1OC(=O)C1CCCCCC)OC(=O)C(CC(C)C)NC=O (stereo not drawn)
inactive: Potency [1] | Potency [2] | Potency [3] | Potency [4] | Potency [5]
0.438%: activity change, negative = inhibition [6]

COC(=O)[C@H](c1ccccc1Cl)N1CCc2sccc2C1
-28.2%: activity change, negative = inhibition [6]
inactive: Potency [1] | Potency [2] | Potency [3] | Potency [4] | Potency [5]

CNC(=O)c1ccc2cc(C3(O)CCn4cncc43)ccc2c1 (stereo not drawn)
inactive: Potency [1] | Potency [2] | Potency [3] | Potency [4] | Potency [5]
-19.9%: activity change, negative = inhibition [6]

C=C(C)[C@@H]1CC[C@]2(C(=O)O)CC[C@]3(C)[C@H](CC[C@@H]4[C@@]5(C)CC[C@H](O)C(C)(C)[C@@H]5CC[C@]43C)[C@@H]12
60.5%: parasite growth, % of DMSO control [7]
97%: parasite growth, % of control (lower = inhibition) [8]
208%: growth, % of control [9]
inactive: Potency [1] | Potency [2] | Potency [3] | Potency [4] | Potency [5] | Potency [6] | Potency [10]

CC(C)N(CCC(=O)c1ccc2ccccc2c1)Cc1ccccc1
inactive: outcome [11] | outcome [12] | outcome [13] | Potency [1] | Potency [2] | Potency [3] | Potency [4] | Potency [5]

O=c1c(O)c(-c2cc(O)c(O)c(O)c2)oc2cc(O)cc(O)c12
active: Potency [15] 10 µM
inactive: Potency [14] | outcome [13] | Potency [1] | Potency [2] | Potency [3] | Potency [4] | Potency [5] | Potency [6]

COc1c(N2C[C@@H]3CCCN[C@H]3C2)c(F)cc2c(=O)c(C(=O)O)cn(C3CC3)c12
inactive: Potency [1] | Potency [2] | Potency [3] | Potency [4] | Potency [5]
2.05%: activity change, negative = inhibition [6]

C[C@H](Cc1ccc(O)c(O)c1)[C@@H](C)Cc1ccc(O)c(O)c1
-10.6%: activity change, negative = inhibition [6]
inactive: outcome [11] | outcome [12] | Potency [16] | outcome [13] | Potency [1] | Potency [2] | Potency [3] | Potency [4] | Potency [5]

O=C(O)CCCCC(CCSCc1ccccc1)SCc1ccccc1 (stereo not drawn)
-0.966%: activity change, negative = inhibition [6]
inactive: Potency [1] | Potency [2] | Potency [3] | Potency [4] | Potency [5]

CCCCS(=N)(=O)CCC(N)C(=O)O (stereo not drawn)
inactive: Potency [16] | outcome [13] | Potency [1] | Potency [2] | Potency [3] | Potency [4] | Potency [5] | Potency [6]

C[C@H](CCC(=O)O)[C@H]1CCC2C3C[C@H](O)[C@@H]4C[C@H](O)CC[C@]4(C)C3CC[C@@]21C (stereo partly drawn)
-10.6%: activity change, negative = inhibition [6]
inactive: Potency [1] | Potency [2] | Potency [3] | Potency [4] | Potency [5]

O=C(O)c1ccccc1C(=O)Nc1ccc(-c2ccccc2)cc1
93.1%: remaining parasite growth % (stronger effect = lower value) [17]
82.2%: parasite growth, % of control (lower = inhibition) [8]
inactive: Potency [1] | Potency [2] | Potency [3] | Potency [4] | Potency [5] | Potency [6]
87.2%: growth, % of control [9]
93.6%: parasite growth, % of DMSO control [7]
92.6%: activity, percent of control [18]
75.7%: remaining proliferation (% of control), lower = more inhibition [19]

CCCNC(=O)Nc1ccc(Oc2ncnc3cc(OC)c(OC)cc23)cc1Cl
inactive: Potency [1] | Potency [2] | Potency [3] | Potency [4] | Potency [5]
61.5%: parasite growth remaining, % of DMSO control (lower = more inhibition) [20]
-16.7%: activity change, negative = inhibition [6]
30.3%: parasite growth, % of control (lower = inhibition) [8]
34.8%: growth, % of control [9]
38.8%: parasite growth, % of DMSO control [7]

COc1cc(SC)ccc1C(=O)N1CCC(Cc2ccccc2)CC1
inactive: outcome [13] | Potency [1] | Potency [2] | Potency [3] | Potency [4] | Potency [5]

COc1ccc(CCC(=O)Nc2nc3ccc(Cl)cc3s2)cc1OC
46.1%: parasite growth, % of control (lower = inhibition) [8]
66.5%: parasite growth remaining, % of DMSO control (lower = more inhibition) [20]
inactive: Potency [1] | Potency [2] | Potency [3] | Potency [4] | Potency [5] | Potency [6]

O=S(=O)(O)c1ccc2cc(N=Nc3cc(S(=O)(=O)O)c4cccnc4c3O)ccc2c1
inactive: Potency [1] | Potency [2] | Potency [3] | Potency [4] | Potency [5] | Potency [6]

Cc1cnc(CNC(=O)c2c(=O)c3ccc(N4CCCN(C)CC4)nc3n3c2sc2ccccc23)cn1
active: Potency [2] 15 µM | Potency [3] 8.41 µM | Potency [21] 3.12 µM
inactive: Potency [1] | Potency [4] | activity change, negative = cytotoxicity [5] -25.6% [at 11.3 µM]
